The term inhibition denotes the relative decrease from the control value, in per cent.

The text below walks through data of PubChem BioAssay AID623870 (Broad Institute, 2012).

The whole screen tested about 390,000 compounds, of which about 2,600 (0.67%) were called active. The list comes from a sample in which actives are over-represented; it also holds similar structures and randomly drawn compounds. A number with no mark means an inactive call.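 How the source made its calls: active means mean inhibition of replicates at least 50% and at least half of replicates each reaching 50%; inconclusive means half or more replicates reach 50% but mean below 50%; inactive means the rest.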

In the assay the target is Transforming acidic coiled-coil-containing protein 3 (Homo sapiens) (UniProt Q9Y6A5). The assay is described as follows: disruptors of ARNT/TACC3 protein interaction, primary screen, biochemical, AlphaScreen, single concentration (AID 623870).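 Further: 0% = complete ARNT plus TACC3 wells and 100% = ARNT alone without TACC3.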 The conditions noted are these: AlphaScreen His-ARNT PAS-B/GST-TACC3 binding, luminescence; at 9.99 µM; stronger effect = higher value; TACC3 fragment carries E629A point mutation. (Alpha assays give light when donor and acceptor beads are brought close together.)
Turning to `Cc1ccc(OCC(=O)N2CCN(C(=O)c3cccnc3)CC2)cc1`, the inhibition was -5.09%. The value for `CN1C(=O)c2cc(NS(=O)(=O)c3ccc(Cl)cc3)ccc2OC[C@H]2O[C@@H](CC(=O)O)CC[C@H]21` was 4.03%; that for `CCOC(=O)C1CCN(C(=O)C2CCN(S(=O)(=O)c3c(C)noc3C)CC2)CC1` was 46.8% (active); that for `Fc1ccccc1/C=N/Nc1cc(N2CCCCC2)ncn1` was 22.7%. For `CN(C)C(=O)c1cccc(-c2ccc3c(c2)[C@H]2[C@H](CCN2S(=O)(=O)c2cn(C)cn2)[C@@H](CO)N3)c1` the value was 0.583%; for `Cc1c(CC(=O)NCC(=O)NCC(=O)O)c(=O)oc2cc3oc4c(c3cc12)CCCC4`, 50.6% (active); for `CCCn1nc(C(=O)OCc2nc(N)nc(Nc3ccccc3C)n2)c2ccccc2c1=O`, 10.3%. Regarding `O=C(CCN1C(=O)C2C3C=CC(C3)C2C1=O)Nc1ccccc1F` (stereo not given), the inhibition is -30.3%. The value for `COc1ccc(NC(=O)N(C)C[C@H]2OCCCC[C@@H](C)Oc3ccc(NS(=O)(=O)c4ccc(F)cc4)cc3C(=O)N([C@H](C)CO)C[C@H]2C)cc1` was -5.89%.

As to `C[C@H](CO)N1C[C@H](C)[C@H](CN(C)Cc2ccncc2)Oc2ncc(C#CCC3CCCCC3)cc2C1=O`, the inhibition was -1.21%. For `CC(C)C#Cc1cnc2c(c1)C(=O)N([C@H](C)CO)C[C@H](C)[C@@H](CN(C)C(=O)Nc1cc(F)ccc1F)O2` the value was 2.21%; for `O=C(CN1C(=O)COc2ccccc21)Nc1ccc(F)cc1`, 55.9% (active); for `CC(C)NC(=O)Nc1cccc2c1O[C@H](CN(C)S(=O)(=O)c1ccccc1)[C@@H](C)CN([C@@H](C)CO)C2=O`, -11.5%. The value for `C[C@@H]1CN([C@H](C)CO)C(=O)Cc2cc(NC(=O)Nc3cccc4ccccc34)ccc2O[C@@H]1CN(C)Cc1ccc(C(F)(F)F)cc1` was 0.147%; that for `Cc1noc(C)c1NC(=O)Nc1ccc2c(c1)CC(=O)N([C@@H](C)CO)C[C@@H](C)[C@H](CN(C)Cc1ccc(Oc3ccccc3)cc1)O2` was 15.6%; that for `C[C@@H]1CN([C@@H](C)CO)C(=O)c2cccc(N(C)C)c2O[C@@H]1CN(C)S(=O)(=O)c1ccccc1` was -5.11%. The value for `CC(OC(=O)CN1C(=O)COc2ccccc21)C(=O)NCc1ccc(F)cc1` (stereo not given) was -23.2%.

For `C#CCOCCOCCOCCNc1nc(N2CCN(C(=O)C([C@@H](C)O)n3cc([C@@H](N)CCCCN)nn3)CC2)nc(N2CCN(C(=O)[C@H](CCCCN)n3cc(CN)nn3)CC2)n1` (stereo not given in full), the inhibition was 21.2% (active). The value for `CC(C)CC#Cc1cnc2c(c1)C(=O)N([C@H](C)CO)C[C@H](C)[C@H](CN(C)C(=O)Nc1ccccc1F)O2` was -1.64%. For `COc1cc(Cl)cc(C2NC(=O)NC(C)=C2C(=O)NCc2ccccc2)c1O` (stereo not given) the value was -0.141%. For `CN1[C@@H]2c3ccc(-c4cccc(F)c4)c(=O)n3C[C@@H]2[C@@H](CO)[C@@H]1C(=O)NC1CCC1` the value was -9.74%.

Consider `CN1[C@@H]2c3ccc(C4=CCCCC4)c(=O)n3C[C@H]1[C@H](CO)[C@H]2C(=O)NCc1ccc(F)cc1`, for which the inhibition was 3.89%. For `Cc1ccccc1Nc1nc(N)nc(CSc2nnc3ccccn23)n1` the value was -0.395%; for `Cc1cc(C(=O)N/N=C/c2cc([N+](=O)[O-])cc(C)c2O)n[nH]1`, 64.3% (active). For `O=C(Nc1ccc(S(=O)(=O)N2CCOCC2)cc1)c1ccc2ncsc2c1` the value was 8.14%; for `CC(=O)N1[C@@H](CO)[C@@H]2c3ccccc3N(S(=O)(=O)c3ccccc3)C[C@@H]21`, 4.39%.

On to `Cc1cc(C)nc(N2C(=O)CC(Cc3ccccc3)C2=O)n1` (stereo not given), for which the inhibition was -0.771%.

As for `NS(=O)(=O)c1ccc(CNC(=O)c2cnccn2)cc1`, the inhibition was 6.45%. Turning to `Cc1ccc(NC(=O)CSc2nnc(CNC(=O)c3ccccc3F)o2)cc1Cl`, the inhibition is 2.2%. The value for `Cc1noc(C)c1S(=O)(=O)N(C)C[C@H]1OCCCC[C@@H](C)Oc2ccc(NC(=O)c3ccccc3)cc2C(=O)N([C@@H](C)CO)C[C@H]1C` was -4.16%; that for `Cn1c(N)c(C(=O)COC(=O)COc2ccc(Cl)cc2)c(=O)n(C)c1=O` was 2.04%; that for `CCOc1ncccc1C(=O)NCCc1ccc(OC)cc1` was 3.87%.

As for `COc1ccc(NC(=O)O[C@@H](c2ccc(OCCO)cc2)[C@@H](C)CCO)cc1`, the inhibition is -10.6%.

Regarding `N#Cc1c(N2CCCCC2)nc(N)c2c(N)nc(SCC(=O)O)cc12`, the inhibition is 80.8% (active).

Consider `COc1ccc(S(=O)(=O)N(C)C[C@@H]2Oc3ncc(C#Cc4ccc(F)cc4)cc3C(=O)N([C@H](C)CO)C[C@@H]2C)cc1`, for which the inhibition is -1.03%. The value for `COCC#Cc1ccc2c(c1)O[C@@H](CN(C)Cc1ccccn1)[C@@H](C)CN([C@@H](C)CO)S2(=O)=O` was -0.755%; that for `CC(C)OC(=O)N(C)C[C@@H]1OCc2ccccc2-c2c(n(C)c3ccccc23)C(=O)N([C@H](C)CO)C[C@H]1C` was 5.73%; that for `O=S(=O)(c1ccccc1)N1C[C@@H]2[C@H](c3ccccc31)[C@H](CO)N2Cc1ccccn1` was 32.5% (active). On to `CCOC(=O)C1CCN(S(=O)(=O)c2c(C)noc2C)CC1`, for which the inhibition is -6.32%. The value for `CCOc1ccc(-n2c(O)c(/C=N/Nc3nnc(C)c(=O)[nH]3)c3ccccc3c2=O)cc1` was 66.5% (active); that for `COCC(=O)Nc1ccc2c(c1)[C@@H]1C[C@H](CC(=O)NCc3ccc(Cl)cc3)O[C@H](CO)[C@@H]1O2` was -8.13%. Turning to `CC[C@H](C)[C@@H](C(=O)N1CCNCC1)n1cc([C@@H](N)Cc2ccc(O)cc2)nn1`, the inhibition is -3.75%. For `Cc1noc(C)c1NC(=O)Nc1ccc2c(c1)C(=O)N([C@@H](C)CO)C[C@H](C)[C@H](CN(C)S(=O)(=O)c1cn(C)cn1)OCCCC[C@@H](C)O2` the value was -9.38%.

As for `Cc1ccc(OS(=O)Nc2cccc3nccnc23)cc1` (stereo not given), the inhibition is 69.3% (active). On to `C/C(=N\NC(=O)Cc1ccc(Cl)cc1)c1ccccn1`, for which the inhibition was 28.6% (active). As for `C[C@@H]1CN([C@H](C)CO)S(=O)(=O)c2ccc(C#CCN(C)C)cc2O[C@@H]1CN(C)C(=O)CN(C)C`, the inhibition is -1.64%. For `COC(=O)CCCCCCC(=O)Nc1ccc(C2OC(CSc3nc(-c4ccccc4)c(-c4ccccc4)o3)CC(c3ccc([N+](=O)[O-])cc3)O2)cc1` (stereo not given) the value was 1.18%; for `N#CC1=C(N)Oc2c(sc3ccccc23)C1c1ccco1` (stereo not given), 34.5%. The value for `O=C(c1cccc(F)c1)N1CCN(c2ccc([N+](=O)[O-])c3cccnc23)CC1` was -1.2%; that for `Cn1c(N)c(C(=O)COC(=O)c2cnc(Cl)c(Cl)c2)c(=O)n(C)c1=O` was 45.8% (active); that for `COc1ccc(-c2ccc3c(c2)[C@H]2[C@H](CCN2C(=O)c2ccc4c(c2)OCO4)[C@@H](CO)N3)cc1` was 2.52%. The value for `CCC(CC)c1nnc(NC(=O)C2=COCCO2)s1` was -6.14%. In the case of `COc1ccc(S(=O)(=O)N2C[C@@H](O)COC[C@H]3O[C@H](CC(=O)N[C@H]4CCN(Cc5ccccc5)C4)CC[C@@H]32)cc1`, the inhibition is -2.17%. As to `CCOC(=O)c1ccc(Nc2cc3ccccc3c(=O)[nH]2)cc1`, the inhibition is 4.54% (active). For `O=C(NC1CCCC1)[C@H]1[C@H](CO)[C@H]2Cn3c(ccc(-c4ccccc4F)c3=O)[C@@H]1N2C(=O)CC1CC1` the value was -1.58%; for `COc1ccc(C)cc1NC(=O)CSc1nnc2ccc(-c3ccccn3)nn12`, 12.1%; for `C[C@@H]1CN([C@H](C)CO)C(=O)c2ccccc2-c2ccccc2CO[C@@H]1CN(C)S(=O)(=O)CC(F)(F)F`, -0.141%. In the case of `O=C(COC(=O)c1ccc([N+](=O)[O-])o1)NC12CC3CC(CC(C3)C1)C2`, the inhibition was 31.3% (active). Regarding `C[C@@H]1CCCCO[C@H](CN(C)C(=O)CCC(F)(F)F)[C@H](C)CN([C@H](C)CO)C(=O)c2cc(NC(=O)NC3CCCCC3)ccc2O1`, the inhibition is -7.47%. For `O=C(C[C@@H]1CC[C@@H]2[C@H](COC[C@@H](O)CN2Cc2ccccc2)O1)NCCc1ccccc1` the value was 0.273%. The value for `CN(C(=O)c1ccccc1)c1nccnc1C#N` was 48.5% (active); that for `Cc1cc(S(=O)(=O)NCc2ccccn2)c(Cl)cc1Cl` was -1.4%; that for `CC(C)NC(=O)N(C)C[C@H]1Oc2cc(C#Cc3ccccn3)ccc2S(=O)(=O)N([C@H](C)CO)C[C@@H]1C` was -1.38%. As for `O=C(C[C@H]1CC[C@@H](NC(=O)Cc2cccnc2)[C@H](CO)O1)Nc1ccc(-c2ccccc2)cc1`, the inhibition is -7.46%. The value for `O=C(NCC[C@@H]1CC[C@H](NC(=O)Nc2cc(F)ccc2F)[C@@H](CO)O1)Nc1ccc(Cl)cc1` was -4.66%; that for `CN1C(=O)c2cc(NC(=O)c3cnccn3)ccc2OC[C@@H]2O[C@H](CC(=O)NC3CCC3)CC[C@@H]21` was -9.79%. For `COc1ccc(-c2ccc(CNCCCN3CCOCC3)o2)cc1Cl` the value was 2.81%.

For the compound `COc1ccccc1-c1cnc2c(c1)C(=O)N([C@H](C)CO)C[C@@H](C)[C@@H](CN(C)Cc1ccncc1)O2`, the inhibition was -5.7%. For `Cn1c(=O)c2c(nc(N/N=C/c3cccs3)n2Cc2ccc(Br)cc2)n(C)c1=O`, the inhibition is 12.7%. For `O=C(N[C@@H]1CC[C@H](CCn2cc(-c3ccccn3)nn2)O[C@@H]1CO)c1ccccc1` the value was 87.5% (active); for `Cc1ccc(S(=O)(=O)N2C[C@@H](O)COC[C@@H]3O[C@@H](CC(=O)N[C@H]4CCN(Cc5ccccc5)C4)CC[C@H]32)cc1`, -6.23%. For `COc1cc(CNCc2ccc(OC)c3ccccc23)cc(OC)c1OC` the value was 4.98%; for `OC[C@H]1[C@@H](c2ccc(C#CC3(O)CCCC3)cc2)[C@H]2CN(Cc3cncnc3)CCCCN21`, 0.497%; for `COc1ccc(NC(=O)N(C)C[C@@H]2Oc3c(NC(=O)C4CCOCC4)cccc3C(=O)N([C@H](C)CO)C[C@@H]2C)cc1`, 26.5%. For `C[C@H](CO)N1C[C@H](C)[C@@H](CN(C)C(=O)C2CCCCC2)Oc2cc(C3=CCCC3)ccc2S1(=O)=O` the value was 5.91%.
